PubChem BioAssay (EPA / NIEHS)
The source made the active and inactive calls. How the source made its calls: active means hit-call score of the fitted dose curve at least 0.9, where 1 is the maximum; inactive means score below 0.9.

read-out: Matrix Metallopeptidase 9 (MMP9), MMP9 (gene 4318); assay: BSK_KF3CT_MMP9: BioMAP Diversity Plus: KF3CT Assay for Matrix Metallopeptidase 9 (MMP9) Biomarker Activity (AID 2283074); conditions: primary human keratinocytes with fibroblasts; actives raise or lower the signal
Protocol: BSK_KF3CT is a cell-based, multiplexed-readout assay that uses keratinocytes and foreskin fibroblasts, a human skin primary cell co-culture, with measurements taken at 24 hours after chemical dosing in a 96-well plate.BSK_KF3CT_MMP9 is an assay component measured in the BSK_KF3CT assay. It measures MMP-9 antibody related to regulation of gene expression using ELISA technology.Data from the assay component BSK_KF3CT_MMP9 was analyzed into 1 assay endpoint. This assay endpoint, BSK_KF3CT_MMP9, was analyzed with bidirectional fitting relative to DMSO as the negative control and baseline of activity. Using a type of binding reporter, gain or loss-of-signal activity can be used to understand changes in the signaling as they relate to the gene MMP9. Furthermore, this assay endpoint can be referred to as a primary readout, because this assay has produced multiple assay endpoints where this one serves a signaling function. To generalize the intended target to other relatable targets, this assay endpoint is annotated to the protease intended target family, where the subfamily is matrix metalloproteinase.
The levels of cell surface (or secreted, indicated by the prefix "s") biomarker endpoints were measured by ELISA. Overt cytotoxicity to cells in confluent adherent cultures (all systems other than the BT system) was assessed by measuring total protein levels using sulforhodamine B (SRB) staining in parallel cultures at the time of biomarker measurements, indicated as SRB endpoints. For proliferation assays for adherent cell types, individual cell types are cultured at sub-confluence and relative cell numbers quantified by SRB staining at time points optimized for each system (48 h: 3C and CASM3C systems; 72 h: BT and HDF3CGF systems; 96 h: SAg system). SRB was performed by staining cells with 0.1% SRB after fixation with 10% TCA and reading wells at 560 nm.Viability and proliferation of PBMC (T cells) was quantified by Alamar Blue reduction for the SAg and BT systems. For PBMC viability (referred to as PBMC Cytotoxicity within the assay endpoint names), cells were plated (75,000/well in a 96-well plate) and then chemical samples added for 1 h before addition of activators, SEB and TSST-1 (20 ng/mL final concentration each). Cells were incubated for 90 h. Then, Alamar Blue (20 uL/well) (Invitrogen, Cat DAL1100) was added for 6 h, and the plates were read with a fluorescence microplate reader at 546/580 nm (excitation/emission). For PBMC proliferation, cells were plated and activated as above but incubated for only 16 h prior to addition of Alamar Blue. Plates were read after 6 h.

Row | SMILES | outcome | AC50
1 | C=CCc1ccc(O)c(OC)c1 | inactive | –
2 | CCCCOC(=O)CCCCCCCCC(=O)OCCCC | inactive | –
3 | CCCCCCC(=O)OCC | inactive | –
4 | NCCO | inactive | –
5 | Cc1oc(-c2ccccc2)nc1CCOc1cccc2c1ccn2CCC(=O)O | inactive | –
6 | CC1(C)NC(=O)NC1=O | inactive | –
7 | Cc1ccc(C)c(C)c1 | inactive | –
8 | COC(=O)c1ccc(O)cc1 | inactive | –
9 | CC(=O)C(C)=CC1C(C)=CCCC1(C)C (stereo not given) | inactive | –
10 | Cc1ccc(C)c(O)c1C | inactive | –
11 | CC(C)c1ccc(C(=O)N=C(N)N)cc1S(C)(=O)=O | inactive | –
12 | CN[C@H]1CC[C@@H](c2ccc(Cl)c(Cl)c2)c2ccc(S(N)(=O)=O)cc21 | – | 20.9 µM (active)
13 | CCCCC(CC)COC(=O)CC(C(=O)OCC(CC)CCCC)S(=O)(=O)O (stereo not given) | – | 4.84 µM (active)
14 | Cc1ccc(N(C)C)cc1 | inactive | –
15 | CNCc1cc(F)ccc1Oc1ccc(Cl)c(Cl)c1 | inactive | –
16 | COCCOCCOC | inactive | –
17 | CCCCCCCCCCO | inactive | –
18 | NS(=O)(=O)c1cc2c(cc1Cl)NCNS2(=O)=O | inactive | –
19 | C[Si]1(C)O[Si](C)(C)O[Si](C)(C)O[Si](C)(C)O1 | inactive | –
20 | COc1ccc(S(=O)(=O)N2C(=O)[C@@](c3ccccc3OC)(N3C[C@H](O)C[C@H]3C(=O)N(C)C)c3cc(Cl)ccc32)c(OC)c1 | inactive | –

Row | SMILES | outcome | AC50
21 | CC(=O)OCCOCCOCCOC(C)=O | inactive | –
22 | Nc1ccc(S(=O)(=O)c2ccc(N)cc2)cc1 | inactive | –
23 | CCOC(=O)CCC(=O)OCC | inactive | –
24 | Cc1nc(C)nc(N2C[C@@H](C)N(c3ccnc([C@@H](C)O)n3)[C@@H](C)C2)n1 | inactive | –
25 | CCCc1cc(=O)[nH]c(=S)[nH]1 | inactive | –
26 | COc1ccc(C)cc1N | inactive | –
27 | CCCCCCCCCCCCCCCC | inactive | –
28 | Nc1ccccc1N | – | 20 µM (active)
29 | CCNc1cccc(C)c1 | inactive | –
30 | Cc1cc(NC(=O)C(=O)O)cc(C)c1Oc1ccc(O)c2c1CCC2 | inactive | –
31 | CCOC(=O)C(C)(C)Oc1ccc(Cl)cc1 | inactive | –
32 | O=[N+]([O-])C(CO)(CO)CO | inactive | –
33 | COc1ccc2c(c1)c(CC(=O)O)c(C)n2C(=O)c1ccc(Cl)cc1 | inactive | –
34 | CCc1c(C(=O)NN2CCCCC2)nn(-c2ccc(Cl)cc2Cl)c1-c1ccc(Br)cc1 | – | 4.31 µM (active)
35 | CCCCCCCCCCCC(=O)OC | inactive | –
36 | Cc1c(C(=O)O)c(O)cc2c1C(=O)c1c(O)c([C@@H]3O[C@H](CO)[C@@H](O)[C@H](O)[C@H]3O)c(O)c(O)c1C2=O | inactive | –
37 | Cc1cccc([N+](=O)[O-])c1C | inactive | –
38 | Cc1ccccc1Cl | inactive | –
39 | CCCCCCCC=O | inactive | –
40 | COCCOC[C@H](CC1(C(=O)NC2CCC(C(=O)O)CC2)CCCC1)C(=O)Oc1ccc2c(c1)CCC2 (stereo not given in full) | inactive | –
